{"source": "PubChem BioAssay (NCI)", "note": "The panel holds about 83,000 compounds, 20% with a hit somewhere; the sample as a whole holds those more often.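 Single-dose data. Exposure time 48 hours. Values below 10 considered active.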 A number with no mark means an inactive call. The source made the active and inactive calls."}
{"system": "COLO 205 colon", "assay": "NCI-60 one-dose screen, 48 h (100 = growth as untreated, 0 = no growth, -100 = all killed)", "conditions": "10 µM", "method": "Cells are grown in 96 well plates and exposed to the test compound for 48 hours. Compounds are tested at a single concentration, which is 10^-5 M for most compounds. The reported endpoint is percent growth (GI% or GIPRCNT), where numbers from 0 - 100% represent growth inhibition, and numbers from -100% - 0 represent cell death. For example, a value of 40 represents 60% growth inhibition. A value of 0 means no net growth occurred over the course of the experiment. A value of -40 indicates 40% of cells at the beginning of the experiment died by the end of the experiment. A value of -100 means all cells are dead at the end of the experiment.\nNCI-60 Human Tumor Cell Lines Screen was performed using the standard one-dose NCI protocol, which is described in more detail at https://dtp.cancer.gov/discovery_development/nci-60/default.htm.\nCompounds with GIPRCNT values below 10 were considered active. Activity score was based on GIPRCNT using the following formula: […]\nScore is 0 for GIPRCNT values of 100 or above, 50 for GIPRCNT values of 0, and 100 for GIPRCNT values of -100."}
{"smiles": "Cn1cc(-c2nnc(N)nc2-c2c[nH]c3ccc(F)cc23)c2cc(Br)cnc21", "growth": "72.6%"}
{"smiles": "COc1ccccc1-n1cc(C#N)c(N)c1C(=O)c1ccc(Cl)cc1Cl", "growth": "19.6%"}
{"smiles": "Nc1nnc(-c2c[nH]c3ncc(Br)cc23)c(-c2c[nH]c3ccc(Br)cc23)n1", "growth": "0.336% (active)"}
{"smiles": "CC(C)(C)c1cc(/C=C2\\S/C(=N/c3ncn[nH]3)NC2=O)cc(C(C)(C)C)c1O", "growth": "12.4%"}
{"smiles": "COc1cc(C2CC(c3ccccc3)=Nc3c(N)nc(N)nc3N2)ccc1Oc1nc(NCCO)nc(N2CCOCC2)n1", "note": "(stereo not given)", "growth": "112%"}
{"smiles": "Cc1ccc(COc2ccc(NC(=O)Nc3ccc(Cl)c(C(F)(F)F)c3)cc2)cc1", "growth": "76.8%"}
{"smiles": "COc1ccc(C(=O)COc2ccc(NC(=O)Nc3ccc(Cl)c(C(F)(F)F)c3)cc2)cc1", "growth": "7.1% (active)"}
{"smiles": "O=[N+]([O-])c1cccc(-c2nnc3c(/C=C/c4ccccc4O)nc4ccccc4n23)c1", "growth": "41.3%"}
{"smiles": "Cn1cc(-c2cc3nc(-c4c[nH]c5ccccc45)cc(N)n3n2)c2cc(Cl)ccc21", "growth": "-89.9% (active)"}
{"smiles": "O=C(Nc1ccc(OCc2ccc(F)cc2)cc1)Nc1ccc(Cl)c(C(F)(F)F)c1", "growth": "-79.2% (active)"}
{"smiles": "O=C1NC2C=CC=CC2/C1=C1/SC(=S)N(C2CC(=O)N(c3ccc(Br)cc3)C2=O)C1=O", "note": "(stereo not given)", "growth": "104%"}
{"smiles": "O=C(CC(=O)Nc1ccc(Oc2ncnc3scc(Nc4n[nH]c(=S)s4)c23)cc1)Nc1ccc(Cl)cc1", "growth": "88.5%"}
{"smiles": "O=C(Nc1ccc(Oc2ncnc3scc(Nc4n[nH]c(=S)s4)c23)cc1)C1(C(=O)Nc2cccc(C(F)(F)F)c2)CC1", "growth": "101%"}
{"smiles": "Cn1cc(-c2nnc(N)nc2-c2c[nH]c3ccccc23)c2cc(Br)cnc21", "growth": "32.4%"}
{"smiles": "COc1ccc(NCc2cn(-c3ccc(C(=O)O)cc3)nc2-c2ccc(F)cc2)cc1C(F)(F)F", "growth": "71.2%"}
{"smiles": "COC(=O)CNC(=O)COc1c(OC)c(OC)cc2oc(-c3cccc(C(=O)Nc4ccc(Cl)cc4)c3)cc(=O)c12", "growth": "31%"}
{"smiles": "CCOC(=O)c1ccc(NC(=O)CSC(CC(=O)c2sc(Nc3ccccn3)nc2C)c2ccccc2F)cc1", "note": "(stereo not given)", "growth": "-34.1% (active)"}
{"smiles": "C#C[C@]1(O)CC[C@H]2[C@@H]3CC=C4c5sc(Nc6cc(C)cc(C)n6)nc5CC[C@]4(C)[C@H]3CC[C@@]21C", "growth": "-95.5% (active)"}
{"smiles": "COc1cc2oc(-c3cccc(C(=O)Nc4ccc(Cl)cc4)c3)cc(=O)c2c(OCCNC(=O)[C@@H](N)CO)c1OC", "growth": "40.9%"}
{"smiles": "O=C(CSc1nc2ccccc2c(=O)n1-c1ccc(Cl)cc1)Nc1ccc(-c2nc3ccccc3[nH]2)cc1", "growth": "-12% (active)"}
{"smiles": "CC1(C)CC(=O)C2=C(C1)N(Cc1ccc(C(=O)O)cc1)C1=C(C(=O)CC(C)(C)C1)C2c1ccc(Cl)cc1", "growth": "121%"}
{"smiles": "Cc1ccc(-c2nc(C#N)c(S(=O)(=O)N3CCN(S(C)(=O)=O)CC3)o2)cc1", "growth": "-69.3% (active)"}
{"smiles": "COc1cc(Nc2nc(O)c(/C=C3\\C=Nc4ccccc43)s2)cc(OC)c1OC", "growth": "-5.44% (active)"}
{"smiles": "COc1ccc(Cn2cc(C#N)c(N)c2C(C)=O)c(OC)c1", "growth": "125%"}
{"smiles": "O=C(c1ccc(Cl)cc1)C(c1c[nH]c2ccccc12)c1c[nH]c2ccccc12", "growth": "-87.9% (active)"}
{"smiles": "CCn1c(SCC(=O)Nc2ccc(-c3nc4ccccc4[nH]3)cc2)nc2ccccc2c1=O", "growth": "-72.7% (active)"}
{"smiles": "Cc1ccc2c(c1)C(=O)/C(=C/c1ccc([N+](=O)[O-])cc1)S2", "growth": "103%"}
{"smiles": "COc1cccc(C(=O)CSc2nc(-c3ccc(OCc4ccccc4)c(OC)c3)c(C#N)c(=O)[nH]2)c1", "growth": "115%"}
{"smiles": "O=C(CN1CCN(c2ncnc3c2cnn3-c2ccccc2)CC1)Nc1ccc(Br)cc1", "growth": "70.6%"}
{"smiles": "Cc1ccc2c(c1)C(=O)/C(=C/c1c[nH]c3ccccc13)S2", "growth": "67.8%"}
{"smiles": "COc1ccc(C(=O)COc2ccc(NC(=O)Nc3ccccc3)cc2)cc1", "growth": "107%"}
{"smiles": "CC1(C)CC[C@]2(C(=O)O)CC[C@]3(C)C(=CCC4[C@@]5(C)C[C@@H](O)[C@@H]6OC(c7cccc(F)c7)OC[C@@]6(C)C5CC[C@]43C)C2C1", "note": "(stereo not given in full)", "growth": "15.2%"}
{"smiles": "COc1ccc2[nH]cc(-c3nc(N)nnc3-c3cn(C)c4ncc(Br)cc34)c2c1", "growth": "-73.9% (active)"}
{"smiles": "COc1ccc(C2c3sc4ccc(C)cc4c3Oc3nc[nH]c(=O)c32)cc1", "note": "(stereo not given)", "growth": "103%"}
{"smiles": "C#C[C@]1(O)CC[C@H]2[C@@H]3CC=C4c5sc(Nc6ccc(N(C)C)cc6)nc5CC[C@]4(C)[C@H]3CC[C@@]21C", "growth": "-28.6% (active)"}
{"smiles": "COc1ccc(OC)c(-n2cc(C#N)c(N)c2C(=O)c2ccc(Cl)cc2Cl)c1", "growth": "32.6%"}
{"smiles": "COc1cc2oc(-c3cccc(C(=O)Nc4ccc(Cl)cc4)c3)cc(=O)c2c(OCCN)c1OC", "growth": "-75.8% (active)"}
{"smiles": "COc1ccc(Cc2nn(CC(=O)N/N=C/c3ccc([N+](=O)[O-])cc3)c(=O)c3c(C)noc23)cc1", "growth": "82.9%"}
{"smiles": "CC1[C@H]2[C@H](C[C@H]3[C@@H]4CC=C5c6sc(Nc7cccc(Cl)n7)nc6CC[C@]5(C)[C@H]4CC[C@@]32C)O[C@]12CC[C@@H](C)CO2", "note": "(stereo not given in full)", "growth": "70.2%"}
{"smiles": "O=C(c1ccccc1)c1ccc2nc(-c3ccccc3Br)[nH]c2c1", "growth": "-75.5% (active)"}
